According to the supplement of paper PMC11732987, “Enantioselective OTUD7B fragment discovery through chemoproteomics screening and high-throughput optimisation” (Communications Chemistry, 2025):

Columns and labels:
Experiment in all cases: log2 ratio of Biotin-Ahx-Ub-VS probe labelling (fragment/DMSO); higher = less target engagement (more negative = stronger competition), active = hit call of the paper (q ≤ 0.05, log2 ratio ≤ -1)
Settings in all cases: compound concentration: 200 uM; treatment time: 3 h
USP34 = USP34 (UniProt Q70CQ2)
Outline: (§1)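 HEK293T lysate, 495 µg per sample in Tris/CHAPS/IGEPAL buffer with protease inhibitors, was treated in triplicate with fragment at 200 µM or vehicle for 3 h and then with Biotin-Ahx-Ub-VS at 0.5 µM final for 1 h. Labelled DUBs were NeutrAvidin-enriched, digested with LysC and trypsin, and run by diaPASEF LC-MS/MS. Spectronaut label-free quantities were global-median-normalised, and values are average log2 fragment/vehicle ratios by unpaired t-test on proteins with ≥2 unique peptides.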

USP36 = target: T1, USP36 (UniProt Q9P275)
T1 sequence (whole entry): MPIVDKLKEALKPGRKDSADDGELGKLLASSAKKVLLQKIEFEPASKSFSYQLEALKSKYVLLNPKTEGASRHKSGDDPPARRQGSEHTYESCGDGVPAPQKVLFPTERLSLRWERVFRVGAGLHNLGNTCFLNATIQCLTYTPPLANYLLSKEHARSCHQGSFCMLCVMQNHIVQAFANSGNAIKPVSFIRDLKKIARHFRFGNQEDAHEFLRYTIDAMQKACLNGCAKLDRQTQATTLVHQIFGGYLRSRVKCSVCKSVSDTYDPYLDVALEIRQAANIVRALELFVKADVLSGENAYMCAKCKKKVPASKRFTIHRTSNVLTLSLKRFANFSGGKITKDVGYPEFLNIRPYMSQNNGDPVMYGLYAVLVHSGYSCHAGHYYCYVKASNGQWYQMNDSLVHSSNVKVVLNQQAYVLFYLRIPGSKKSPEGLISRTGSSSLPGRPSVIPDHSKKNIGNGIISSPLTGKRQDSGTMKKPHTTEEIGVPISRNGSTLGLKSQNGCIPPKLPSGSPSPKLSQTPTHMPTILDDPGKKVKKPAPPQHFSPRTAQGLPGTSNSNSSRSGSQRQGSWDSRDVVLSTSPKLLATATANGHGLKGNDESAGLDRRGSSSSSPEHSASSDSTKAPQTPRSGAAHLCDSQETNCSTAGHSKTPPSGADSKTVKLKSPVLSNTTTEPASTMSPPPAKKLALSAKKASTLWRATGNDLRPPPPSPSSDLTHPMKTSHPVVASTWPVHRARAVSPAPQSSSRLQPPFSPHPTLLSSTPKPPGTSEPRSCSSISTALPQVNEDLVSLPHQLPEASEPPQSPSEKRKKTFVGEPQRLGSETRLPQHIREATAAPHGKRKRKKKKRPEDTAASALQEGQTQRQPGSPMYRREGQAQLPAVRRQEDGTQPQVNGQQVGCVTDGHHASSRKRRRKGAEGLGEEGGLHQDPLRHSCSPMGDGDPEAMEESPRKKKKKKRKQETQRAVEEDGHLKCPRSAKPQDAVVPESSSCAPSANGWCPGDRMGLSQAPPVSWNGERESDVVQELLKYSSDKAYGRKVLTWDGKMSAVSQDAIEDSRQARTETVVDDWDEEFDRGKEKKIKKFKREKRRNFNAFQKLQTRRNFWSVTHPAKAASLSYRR
Outline: as §1

USP38 = target: T2, USP38 (UniProt Q8NB14)
T2 sequence (whole entry): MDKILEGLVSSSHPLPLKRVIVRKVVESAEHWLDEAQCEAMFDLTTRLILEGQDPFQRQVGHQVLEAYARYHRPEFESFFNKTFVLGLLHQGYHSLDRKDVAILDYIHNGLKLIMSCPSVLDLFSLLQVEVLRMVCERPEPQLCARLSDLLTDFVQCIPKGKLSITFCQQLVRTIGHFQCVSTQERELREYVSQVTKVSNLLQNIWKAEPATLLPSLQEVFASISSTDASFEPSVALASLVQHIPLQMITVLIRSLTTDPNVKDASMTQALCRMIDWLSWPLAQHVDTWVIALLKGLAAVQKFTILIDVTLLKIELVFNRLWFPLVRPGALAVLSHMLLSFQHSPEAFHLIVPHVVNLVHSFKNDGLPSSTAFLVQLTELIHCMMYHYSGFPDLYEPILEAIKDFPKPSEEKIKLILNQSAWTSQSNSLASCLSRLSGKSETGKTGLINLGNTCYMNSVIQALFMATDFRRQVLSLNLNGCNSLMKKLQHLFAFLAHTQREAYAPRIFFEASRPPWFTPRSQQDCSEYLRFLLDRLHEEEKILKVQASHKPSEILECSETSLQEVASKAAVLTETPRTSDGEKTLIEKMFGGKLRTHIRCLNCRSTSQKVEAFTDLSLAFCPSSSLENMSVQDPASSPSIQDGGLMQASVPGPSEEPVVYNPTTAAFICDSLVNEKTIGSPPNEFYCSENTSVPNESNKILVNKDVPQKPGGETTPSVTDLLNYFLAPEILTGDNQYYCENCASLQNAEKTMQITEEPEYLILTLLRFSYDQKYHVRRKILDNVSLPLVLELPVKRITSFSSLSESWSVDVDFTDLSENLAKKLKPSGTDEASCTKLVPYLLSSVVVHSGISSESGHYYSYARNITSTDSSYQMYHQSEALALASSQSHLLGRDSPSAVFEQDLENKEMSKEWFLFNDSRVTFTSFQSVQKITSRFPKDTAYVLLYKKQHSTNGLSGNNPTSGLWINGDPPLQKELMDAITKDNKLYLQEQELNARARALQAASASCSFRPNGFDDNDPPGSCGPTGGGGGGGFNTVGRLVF
Outline: as §1

USP39 = target: T3, USP39 (UniProt Q53GS9)
T3 sequence (whole entry): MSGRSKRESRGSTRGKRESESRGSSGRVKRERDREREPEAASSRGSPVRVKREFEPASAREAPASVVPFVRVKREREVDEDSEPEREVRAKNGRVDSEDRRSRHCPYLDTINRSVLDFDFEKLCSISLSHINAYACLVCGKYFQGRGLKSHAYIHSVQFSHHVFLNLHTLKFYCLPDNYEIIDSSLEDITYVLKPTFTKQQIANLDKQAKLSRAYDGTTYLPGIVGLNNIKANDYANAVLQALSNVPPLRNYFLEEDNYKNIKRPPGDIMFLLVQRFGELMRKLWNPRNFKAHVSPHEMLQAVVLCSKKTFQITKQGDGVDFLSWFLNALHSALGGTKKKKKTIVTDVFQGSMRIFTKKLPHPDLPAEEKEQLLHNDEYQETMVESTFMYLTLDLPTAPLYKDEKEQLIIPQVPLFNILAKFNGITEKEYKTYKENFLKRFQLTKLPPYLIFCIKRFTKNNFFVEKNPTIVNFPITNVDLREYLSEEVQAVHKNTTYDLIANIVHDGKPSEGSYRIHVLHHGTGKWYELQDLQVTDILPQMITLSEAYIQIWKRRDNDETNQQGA
Outline: as §1

USP4 = target: T4, USP4 (UniProt Q13107)
T4 sequence (whole entry): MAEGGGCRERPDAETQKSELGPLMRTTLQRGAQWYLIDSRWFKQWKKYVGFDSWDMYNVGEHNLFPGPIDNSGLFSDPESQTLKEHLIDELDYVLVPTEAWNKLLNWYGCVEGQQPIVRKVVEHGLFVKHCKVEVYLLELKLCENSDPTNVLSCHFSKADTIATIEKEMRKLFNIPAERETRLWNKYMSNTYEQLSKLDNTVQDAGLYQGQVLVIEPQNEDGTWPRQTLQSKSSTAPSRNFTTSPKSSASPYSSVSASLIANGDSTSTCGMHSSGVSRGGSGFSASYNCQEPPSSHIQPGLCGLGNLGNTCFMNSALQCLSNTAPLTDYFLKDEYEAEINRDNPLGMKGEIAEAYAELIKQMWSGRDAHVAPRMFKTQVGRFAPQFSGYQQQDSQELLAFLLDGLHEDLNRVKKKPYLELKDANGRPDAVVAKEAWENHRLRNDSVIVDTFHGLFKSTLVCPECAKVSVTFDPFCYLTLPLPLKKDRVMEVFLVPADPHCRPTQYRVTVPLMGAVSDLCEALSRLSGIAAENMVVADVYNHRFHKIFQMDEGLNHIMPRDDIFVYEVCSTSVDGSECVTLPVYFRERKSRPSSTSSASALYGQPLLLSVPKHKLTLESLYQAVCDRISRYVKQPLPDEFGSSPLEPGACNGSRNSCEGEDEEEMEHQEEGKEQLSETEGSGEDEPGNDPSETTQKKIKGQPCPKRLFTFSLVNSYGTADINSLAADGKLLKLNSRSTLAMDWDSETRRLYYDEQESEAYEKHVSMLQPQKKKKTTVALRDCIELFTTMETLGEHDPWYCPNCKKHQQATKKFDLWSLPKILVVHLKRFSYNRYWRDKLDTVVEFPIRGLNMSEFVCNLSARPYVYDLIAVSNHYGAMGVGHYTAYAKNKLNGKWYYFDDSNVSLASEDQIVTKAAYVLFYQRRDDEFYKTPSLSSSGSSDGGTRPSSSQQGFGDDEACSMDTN
Outline: as §1

Measured: log2 ratio of Biotin-Ahx-Ub-VS probe labelling

Sequence of USP34 (Q70CQ2 whole entry, the tested form may be a part): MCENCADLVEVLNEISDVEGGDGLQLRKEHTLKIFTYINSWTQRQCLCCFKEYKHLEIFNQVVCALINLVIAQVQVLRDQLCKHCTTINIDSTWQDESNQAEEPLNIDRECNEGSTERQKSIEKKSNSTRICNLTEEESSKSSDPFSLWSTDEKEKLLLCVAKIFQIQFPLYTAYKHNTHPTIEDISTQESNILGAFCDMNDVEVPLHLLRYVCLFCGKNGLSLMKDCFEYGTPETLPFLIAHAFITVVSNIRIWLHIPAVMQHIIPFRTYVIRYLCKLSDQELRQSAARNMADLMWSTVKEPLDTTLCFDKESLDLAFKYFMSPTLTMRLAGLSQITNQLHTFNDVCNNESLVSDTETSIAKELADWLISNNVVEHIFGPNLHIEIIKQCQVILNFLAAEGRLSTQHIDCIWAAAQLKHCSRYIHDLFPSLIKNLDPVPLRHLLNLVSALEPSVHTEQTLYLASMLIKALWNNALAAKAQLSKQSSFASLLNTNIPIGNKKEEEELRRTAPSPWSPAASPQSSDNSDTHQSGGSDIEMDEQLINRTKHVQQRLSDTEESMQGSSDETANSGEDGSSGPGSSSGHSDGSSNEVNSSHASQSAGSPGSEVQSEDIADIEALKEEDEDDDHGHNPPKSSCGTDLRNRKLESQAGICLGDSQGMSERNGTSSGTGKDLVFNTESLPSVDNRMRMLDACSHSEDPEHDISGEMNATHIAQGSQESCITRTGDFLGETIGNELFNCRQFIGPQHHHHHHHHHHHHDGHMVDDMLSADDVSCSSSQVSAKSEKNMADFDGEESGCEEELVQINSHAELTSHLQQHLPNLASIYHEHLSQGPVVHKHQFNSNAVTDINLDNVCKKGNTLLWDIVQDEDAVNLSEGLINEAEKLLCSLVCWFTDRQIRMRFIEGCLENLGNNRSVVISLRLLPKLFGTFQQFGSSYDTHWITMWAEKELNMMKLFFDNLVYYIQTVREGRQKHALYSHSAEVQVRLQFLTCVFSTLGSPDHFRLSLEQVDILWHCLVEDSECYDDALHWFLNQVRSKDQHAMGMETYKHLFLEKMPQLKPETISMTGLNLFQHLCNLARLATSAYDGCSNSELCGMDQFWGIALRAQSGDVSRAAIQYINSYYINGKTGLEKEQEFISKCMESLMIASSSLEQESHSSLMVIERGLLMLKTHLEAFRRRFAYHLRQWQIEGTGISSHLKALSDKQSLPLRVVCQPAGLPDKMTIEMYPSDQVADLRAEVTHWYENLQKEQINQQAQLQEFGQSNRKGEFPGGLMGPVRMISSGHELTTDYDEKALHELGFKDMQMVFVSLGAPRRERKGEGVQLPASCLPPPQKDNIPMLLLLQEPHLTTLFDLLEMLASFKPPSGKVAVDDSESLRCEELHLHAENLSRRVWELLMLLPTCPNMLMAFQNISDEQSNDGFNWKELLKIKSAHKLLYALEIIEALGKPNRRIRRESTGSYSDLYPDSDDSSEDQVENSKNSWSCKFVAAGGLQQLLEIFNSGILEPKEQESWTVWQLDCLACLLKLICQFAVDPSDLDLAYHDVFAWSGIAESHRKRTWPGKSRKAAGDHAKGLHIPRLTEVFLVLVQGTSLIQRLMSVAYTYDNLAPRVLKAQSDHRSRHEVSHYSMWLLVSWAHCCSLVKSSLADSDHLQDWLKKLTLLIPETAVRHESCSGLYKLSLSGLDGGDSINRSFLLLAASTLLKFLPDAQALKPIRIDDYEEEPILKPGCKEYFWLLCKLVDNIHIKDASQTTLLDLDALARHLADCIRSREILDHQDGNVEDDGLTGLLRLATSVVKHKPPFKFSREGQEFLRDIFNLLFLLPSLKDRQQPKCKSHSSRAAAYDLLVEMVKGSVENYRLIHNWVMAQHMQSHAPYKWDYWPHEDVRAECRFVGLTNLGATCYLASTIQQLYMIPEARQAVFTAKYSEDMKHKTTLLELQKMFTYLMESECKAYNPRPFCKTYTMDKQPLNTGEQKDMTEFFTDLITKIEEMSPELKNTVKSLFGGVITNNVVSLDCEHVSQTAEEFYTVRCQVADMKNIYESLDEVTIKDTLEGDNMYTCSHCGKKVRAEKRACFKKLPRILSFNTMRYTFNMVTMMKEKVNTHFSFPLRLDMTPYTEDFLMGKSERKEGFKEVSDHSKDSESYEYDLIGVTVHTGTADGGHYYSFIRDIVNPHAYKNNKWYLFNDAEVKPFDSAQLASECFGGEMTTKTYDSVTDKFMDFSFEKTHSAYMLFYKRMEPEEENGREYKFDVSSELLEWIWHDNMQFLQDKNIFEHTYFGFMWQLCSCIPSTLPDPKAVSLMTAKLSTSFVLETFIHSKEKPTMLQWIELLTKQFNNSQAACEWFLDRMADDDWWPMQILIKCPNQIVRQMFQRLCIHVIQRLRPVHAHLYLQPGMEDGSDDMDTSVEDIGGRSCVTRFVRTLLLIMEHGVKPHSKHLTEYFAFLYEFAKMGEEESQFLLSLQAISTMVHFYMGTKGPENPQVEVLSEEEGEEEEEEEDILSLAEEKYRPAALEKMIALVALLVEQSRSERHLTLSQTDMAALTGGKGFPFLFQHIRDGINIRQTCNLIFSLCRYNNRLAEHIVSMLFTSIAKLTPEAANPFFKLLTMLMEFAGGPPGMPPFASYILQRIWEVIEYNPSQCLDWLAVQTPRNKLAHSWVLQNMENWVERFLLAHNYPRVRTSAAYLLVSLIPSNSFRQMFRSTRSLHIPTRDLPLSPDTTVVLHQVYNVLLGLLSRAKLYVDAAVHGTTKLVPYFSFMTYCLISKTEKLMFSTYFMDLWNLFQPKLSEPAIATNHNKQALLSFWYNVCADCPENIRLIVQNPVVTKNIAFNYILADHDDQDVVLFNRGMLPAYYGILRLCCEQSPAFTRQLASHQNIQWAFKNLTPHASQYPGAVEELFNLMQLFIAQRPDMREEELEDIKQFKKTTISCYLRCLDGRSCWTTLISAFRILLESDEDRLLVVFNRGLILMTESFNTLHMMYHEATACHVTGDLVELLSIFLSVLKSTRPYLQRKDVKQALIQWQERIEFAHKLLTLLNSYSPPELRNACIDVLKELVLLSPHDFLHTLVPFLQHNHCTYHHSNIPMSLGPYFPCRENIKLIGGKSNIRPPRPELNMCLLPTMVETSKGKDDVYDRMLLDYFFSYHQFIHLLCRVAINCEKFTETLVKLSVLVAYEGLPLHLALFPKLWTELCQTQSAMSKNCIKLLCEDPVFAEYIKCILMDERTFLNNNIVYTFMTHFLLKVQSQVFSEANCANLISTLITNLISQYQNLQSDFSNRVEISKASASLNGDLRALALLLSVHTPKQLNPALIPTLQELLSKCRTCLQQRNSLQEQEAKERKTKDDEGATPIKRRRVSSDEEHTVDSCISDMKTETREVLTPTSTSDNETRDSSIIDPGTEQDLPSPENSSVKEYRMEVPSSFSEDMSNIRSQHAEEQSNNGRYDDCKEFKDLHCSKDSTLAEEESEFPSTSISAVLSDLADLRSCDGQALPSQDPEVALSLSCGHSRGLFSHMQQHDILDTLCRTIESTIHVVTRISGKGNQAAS

Cc1ccc2nnc(CNC(=O)CCl)n2c1
inactive: USP34 -0.0797 | USP36 -0.0909 | USP38 -0.0516 | USP39 -0.108 | USP4 0.17
